Source: PubChem BioAssay (ICCB-Longwood Screening Facility, Harvard Medical School)
Mtb MenB inh = blocks the Mycobacterium tuberculosis MenB enzyme; MenB enzyme assay, absorbance read-out; inhibition, % (test concentration not listed); actives 0.43% (n = 100,000); P9WNP5; in the data active = inhibition above about 21%, passing the limit was not always enough
Target sequence (P9WNP5 whole entry, looked up): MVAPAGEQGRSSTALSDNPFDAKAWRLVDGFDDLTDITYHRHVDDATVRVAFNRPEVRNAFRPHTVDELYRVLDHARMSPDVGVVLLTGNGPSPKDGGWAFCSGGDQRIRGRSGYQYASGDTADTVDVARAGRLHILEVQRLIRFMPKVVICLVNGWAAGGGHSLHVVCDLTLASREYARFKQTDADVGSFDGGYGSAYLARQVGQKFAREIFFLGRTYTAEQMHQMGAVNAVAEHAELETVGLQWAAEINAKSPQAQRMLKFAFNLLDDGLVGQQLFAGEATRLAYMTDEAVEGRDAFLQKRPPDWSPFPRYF
MbtI inh = blocks the Mycobacterium tuberculosis siderophore enzyme MbtI | P9WFX0 | purified MbtI enzyme, fluorescence intensity read-out | inhibition, % (no concentration beside the values) | actives 0.89% (n = 100,000); in the data active = inhibition mostly above about 56%, no sharp cut-off; inactive = mostly below about 77%
AID504770 = growth inhibitors of E. coli YBA685 in a screen for V. cholerae RctB (chromosome II replication) inhibitors; E. coli YBA685 rctB-dependent plasmid, OD600 growth, 3 h; hits give low values; z-score (no concentration beside the values); actives 0.27% (n = 130,000); AID 504770; in the data active = z-score below about -2, passing the limit was not always enough
PV pol inh = poliovirus RNA polymerase inhibition; poliovirus polymerase elongation, fluorescence polarization; hits give low values; AID 588519; actives 0.66% (n = 150,000); P03300; % elongation, % (compound at 16.7 µg/mL); in the data active = % elongation below about 90%
Each line names hits and unclear results; the compound was inactive in the other large screens; ! = not confirmed by another sample. Sampled rows, rich in hits. Any-hit rate of the full collection: about 1.5%.

O=C(O)CCC(=O)N1CCSc2ncccc21	none
COC(=O)C(C)n1nnc2sc(-c3ccccc3)cc2c1=O (centres undefined)	none (no result: Mtb MenB inh, MbtI inh, AID504770)
CCc1nnc(NC(=O)C2CCCCC2)s1	MbtI inh 100
O=C(Cn1ncc(Cl)c(Cl)c1=O)N1CCCC1c1ccc2c(c1)OCCCO2 (centres undefined)	none
COC(=O)c1c(N)n(-c2ccc(F)c(F)c2)c2nc3ccccc3nc12	none
Nc1cc(-c2ccccc2)c2ccccc2n1	AID504770 -2.2 (no result: MbtI inh)
O=c1cc(O)n(-c2ccccc2)c(=S)n1-n1c(=O)cc(O)n(-c2ccccc2)c1=S	none (no result: MbtI inh)
Cc1cccc(-c2nnc(C3CCNCC3)o2)c1	MbtI inh 78
C=CCOn1c(=O)c(-c2ccc(OC)c(OC)c2)[n+]([O-])c2ccccc21	MbtI inh 78
Cc1cc(C)cc(NC(=O)/C=C\C(=O)O)c1	none
CCCOc1ccccc1NC(=O)/C=C/C(N)=O	MbtI inh 100 (no result: Mtb MenB inh)
Nc1nc(=Nc2ccccc2)ss1	AID504770 -4.2 (no result: MbtI inh)
O=C1NC(=S)N(c2ccccc2)C(=O)/C1=C\c1ccoc1	MbtI inh 68.8
CCn1c2ccccc2c2nc(C)sc21	none (no result: MbtI inh)
CCn1cc(C(=O)O)c(=O)c2cc(F)c(N3CCNCC3)cc21	AID504770 -4.65
CCS(=O)(=O)Nc1cc2c3c(n(S(=O)(=O)CC)c2cc1OC)CCCC3=O	none
COC(=O)c1cc(NS(=O)(=O)c2ccccc2)cc(C(=O)OC)c1	none (no result: MbtI inh)
Cc1nc(-c2ccc3c(c2)OCCO3)cs1	MbtI inh 92, PV pol inh 78
ONC=NCc1ccccc1OC(F)(F)F	Mtb MenB inh 34
O=C(N/N=C1\CCc2ccccc21)c1ccccn1	none
Cn1ncc(S(=O)(=O)Cc2ccccc2)c(Cl)c1=O	MbtI inh 90
CN(C)c1nc(N)nc(Cn2c(=O)oc3ccc(Cl)cc32)n1	none
CN(C)c1nc(-c2ccccc2)[n+](C)s1	AID504770 -4!
CC(C)Cc1ccc(CC(=O)O)cc1	PV pol inh 80
Cc1ccc(C)c(N2CCN(C(=O)Nc3cn(CC(C)C)c(=O)c4ccccc34)CC2)c1	PV pol inh 77 (no result: Mtb MenB inh, MbtI inh, AID504770)
c1ccc(-c2nn3c(C4COc5ccccc5O4)nnc3s2)nc1 (centres undefined)	MbtI inh 57
Cc1ccc(-n2c(N)c(C(N)=O)sc2=S)cc1C	MbtI inh 94
COc1ccc(Cl)cc1NC(=O)c1c(NCc2sccc2C)sc2c1CCCC2	PV pol inh 70 (no result: Mtb MenB inh, MbtI inh, AID504770)
Cc1cccc(-n2c(Cc3cc(=O)[nH]c(=O)[nH]3)nnc2SCC(=O)NC2CCCC2)c1	none
CN(C)S(=O)(=O)c1ccc(S(=O)(=O)N2CCN(C=O)CC2)cc1	Mtb MenB inh 31
S=c1nc(CNc2ccccc2)[nH][nH]1	MbtI inh 95
CC(C)(C)C1(O)C=C(O)C(=O)N1c1cccnc1 (centres undefined)	Mtb MenB inh 53 (no result: MbtI inh)
C=CCNC(=O)/C(=C/c1ccccc1)c1ccccc1	none
NCCN1CCCC1=O	Mtb MenB inh 28
O=C(O)c1ccc2ncsc2c1	PV pol inh 88.0 (no result: Mtb MenB inh)
CCN(Cc1ccccc1)C(=O)Cn1cc2c(n1)CCCCCC2	none
CCc1nn2c(=O)cc(COc3cccc(NC(=O)C45CC6CC(CC(C6)C4)C5)c3)nc2s1	none
CCN1C(=O)CC(NC2CCN(c3ccc(C(F)(F)F)cn3)CC2)C1=O (centres undefined)	none
CCOC(=O)c1cnc(N2CCCCC2)[nH]c1=O	none
CC(C)c1nc(=S)c2ccccc2[nH]1	none
O=C(NCc1ccccc1C(F)(F)F)C1CCN(c2ncccn2)CC1	none
CCn1c(-c2nonc2NC(C)=O)n[nH]c1=S	MbtI inh 65.3
COCCn1c(C)cc(C(=O)COC(=O)c2ccc3c(=O)n4c(nc3c2)CCCCC4)c1C	none
O=C(O)CSCC(=O)Nc1cccc2ccccc12	Mtb MenB inh 35.8
COc1ccccc1Cn1c(=O)c2ccccc2n2c(SCC(=O)N3CCOCC3)nnc12	none
COc1cccc(CN(Cc2ccc3c(c2)OCO3)S(=O)(=O)c2ccc(-n3cnnn3)cc2)c1	none
CCOc1ccccc1NC(=O)c1c(NC(=O)C(C)Oc2cccc(Cl)c2)sc2c1CCCCC2 (centres undefined)	none (no result: Mtb MenB inh, MbtI inh, AID504770)
Cc1ccccc1C=C1C(=O)N(C)C(=S)N(C)C1=O	MbtI inh 72
O=C(COC(=O)/C=C/c1ccc(F)cc1)Nc1ncccn1	PV pol inh 84.0
O=C(CC(c1cccs1)N1Cc2ccccc2C1=O)NCCN1CCOCC1 (centres undefined)	AID504770 -2.2
CCOC(=O)c1cn(C2CC2)c2c(F)c(F)c(F)cc2c1=O	none (no result: MbtI inh)
CC(C)(C)c1ccc(S(=O)(=O)NCc2ccc(C(=O)N3CCN(C(=O)c4ccco4)CC3)cc2)cc1	none
COP1(=S)/C(=C2/N(C)c3ccccc3C2(C)C)C=NN1C (centres undefined)	MbtI inh 100, PV pol inh 70
CN(C)C(=S)c1nc2ccccc2s1	none
COC(=O)c1c(-c2cccs2)csc1NC(=O)c1ccc(C)cc1	PV pol inh 76 (no result: Mtb MenB inh, MbtI inh, AID504770)
Fc1ccc(-c2nnc(Cl)c3ccccc23)cc1F	none (no result: Mtb MenB inh)
Nc1ccc(N2CCOCC2)c2nonc12	PV pol inh 85
Cn1c(=O)[nH]c2c(nc(-c3ccccc3)n2C)c1=O	none (no result: MbtI inh)
O=S1(=O)CCN(Cc2cccc(C(F)(F)F)c2)CC1	AID504770 -2.7 (no result: Mtb MenB inh, MbtI inh, PV pol inh)
COc1cccc(C(O)C(F)(F)F)c1 (centres undefined)	Mtb MenB inh 29
CCOC(=O)c1sc(NC(=O)c2ccccc2)c(SC#N)c1C	none (no result: Mtb MenB inh, MbtI inh, PV pol inh)
Cc1ccc(N2CCN(C(=O)c3cnn(-c4ccc(C)c(C)c4)c3C3CCNCC3)CC2)c(C)c1	PV pol inh 74 (no result: Mtb MenB inh, MbtI inh, AID504770)
CCCCCCCCCCCCCCCCCCc1ccc(C(=O)/C=C/C(=O)O)cc1	none (no result: AID504770)
CCn1c(NCc2ccccc2)nc2ccccc21	Mtb MenB inh 38
C[N+](C)(Cc1ccccc1)Cc1ccccc1	none (no result: MbtI inh)
COC(=O)c1c(-c2cccs2)csc1NC(=O)CN1CCOCC1	none
COc1ccc(N2CC(NC(=O)/C=C\c3ccc4c(c3)OCO4)CC2=O)cc1OC (centres undefined)	none (no result: Mtb MenB inh, MbtI inh, AID504770)
COC(=O)c1ccsc1N1C(=O)C=CC1=O	MbtI inh 94 (no result: PV pol inh)
CCCN(Cc1nnc(-c2ccccc2Cl)o1)C(=O)c1c(F)cccc1Cl	none
CCOC(=O)C1CCN(C2CC(=O)N(c3ccc(N4C(=O)CC(N5CCC(C(=O)OCC)CC5)C4=O)cc3)C2=O)CC1 (centres undefined)	none
Cc1cccc(OCc2nnc(SCC(=O)NC34CC5CC(CC(C5)C3)C4)o2)c1	none
Cc1cc(C)n2nc(SC/C(O)=C(\C#N)c3nc4ccccc4[nH]3)nc2n1	none
Cc1cc(Nc2cccc(C(F)(F)F)c2)nc2ccc(NC(=O)c3ccc(Br)o3)cc12	none
O=C1C=CC(=O)N1c1ccc(F)c(Cl)c1	MbtI inh 93 (no result: Mtb MenB inh)
CC(C)CCN1COc2ccc3c4c(oc3c2C1)C(=O)c1ccccc1C4=O	none
Cc1c(C)c(NC(=O)/C=C/C(=O)O)c(C)c(C)c1NC(=O)/C=C/C(=O)O	MbtI inh 60
CN1C2CCC1CC(NC1CCCCC1)C2 (centres undefined)	PV pol inh 80 (no result: MbtI inh)
CC(C)Cn1cc(NC(=O)NCc2ccc(Cl)cc2)c2ccccc2c1=O	none (no result: Mtb MenB inh, MbtI inh, AID504770)
